Test results as given in PubChem BioAssay AID504850 (National Center for Advancing Translational Sciences (NCATS), 2011).
The whole screen tested about 2,300 compounds, of which about 1,200 (52%) were called active. Another 34% or so got no clear call; they are omitted. Calls follow the shape of the dose curve; as a rule, active = well fitted inhibition curve with a large enough effect; inconclusive = small, poorly fitted or top-dose-only effect, or effect the other way; inactive = no such curve, though single readings can be large or run the other way. So high a share suggests a set chosen from earlier hits. This is one part of the list.

Assay: Confirmation screen for delayed death inhibitors of the malarial parasite plastid, 48 hour incubation; also: nearly all actives have a fitted effect of over 65% in size
Conditions: P. falciparum-infected erythrocytes, luciferase growth; series mostly up to 28.7 µM
How it was run: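 Single-generation (48 h, 37 C) exposure of integrated firefly luciferase-reporter P. falciparum in red cells, 0.1% parasitemia at 2% hematocrit, Albumax-supplemented RPMI. Falling luciferase signal marks parasite growth inhibition.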
Potency is read from the fitted curve at half-maximal effect.

SMILES | Potency
Cc1ccc2nc(CNC(=O)C3CCC(=O)N(Cc4ccccc4F)C3)cn2c1 (configuration not stated) | 12.6 µM (active)
OC(c1cc(C(F)(F)F)nc2c(Cl)cc(Cl)cc12)C1CCCCN1 (configuration not stated) | 0.0282 µM (active)
CCc1nn2c(=O)cc(COc3ccc(NC(=O)c4ccco4)cc3)nc2s1 | inactive
Cc1onc(-c2ccccc2Cl)c1C(=O)N1CCC(Cc2ccccc2)CC1 | 15.8 µM (active)
Cc1ccc(C(=O)OCc2nc(N)nc(Nc3ccccc3C)n2)cc1 | 12.6 µM (active)
COc1ccc(/C=C2\N=C(SC)N(c3ccccc3OC)C2=O)cc1 | 14.1 µM (active)
Cc1cccc(NC(=O)Cc2coc3ccc4ccccc4c23)n1 | 12.6 µM (active)
CCCCOc1ccc(NC2=NC3(CCCC3)N=C(N)N2)cc1 | 1.41 µM (active)
O=S(=O)(NCC(O)c1ccccc1)c1cc(Cl)sc1Cl (configuration not stated) | inactive
CCn1c(/C=C/N(C(C)=O)c2ccccc2)[n+](CC)c2ccc(Cl)cc21 | 2.82 µM (active)
CCOCCCNC(=S)N1CCN(c2nc(-c3ccccc3)cs2)CC1 | 11.2 µM (active)
O=C(CCl)N1CCN(CC(=O)N2CCCC2)CC1 | 15.8 µM (active)
CCOC(=O)c1sc(NC(=O)CSc2ncccn2)nc1C | inactive
Cc1ccc(Nc2nc(NCc3ccco3)c3ccccc3n2)cc1 | 2 µM (active)
CC(C)N(C(=O)CSc1nnc(-c2ccc3c(c2)OCO3)n1C)C(C)C | 11.2 µM (active)
CC(=O)NC[C@@H]1CN(c2ccc(N3CCOCC3)c(F)c2)C(=O)O1 | inactive
COc1ccc2c(c1OC)C(=O)OC2Nc1nc(-c2ccccc2)cs1 (configuration not stated) | 10 µM (active)
CC(C)NS(=O)(=O)c1ccc(NC(=S)NC(=O)c2ccc(-c3ccccc3)cc2)cc1 | 5.01 µM (active)
O=C(CSc1nc2nn(-c3ccccc3)c(=O)c-2c2n1CCCCC2)c1ccc(O)c(O)c1 | 12.6 µM (active)
CCc1c(C)nc2nc(SCc3ccccc3Cl)[nH]n2c1=O | inactive
CCCN1CCc2c(sc3nc(SCC)n(-c4ccc(OC)cc4)c(=O)c23)C1 | 1.26 µM (active)

SMILES | Potency
COc1ccccc1N1CCN(S(=O)(=O)c2ccc(-n3cnnn3)cc2)CC1 | inactive
CC(C)C[C@@H](NC(=O)[C@H](Cc1ccccc1)NC(=O)c1cnccn1)B(O)O | 0.178 µM (active)
CCOc1ccc(C2C3=C(Nc4nc(N)[nH]c(=O)c42)c2ccccc2C3=O)cc1 (configuration not stated) | 14.1 µM (active)
CCOc1ccccc1CN1C(=O)NC(C)(c2ccccc2)C1=O (configuration not stated) | inactive
CCCCNC(=O)c1onc(CSc2ccccc2C)c1C(=O)O | inactive
C=C[C@]1(C)C[C@@H](OC(=O)CSCCN(CC)CC)[C@]2(C)C(C)CC[C@]3(CCC(=O)[C@H]32)[C@@H](C)[C@@H]1O (some centres not stated) | 14.1 µM (active)
O=C(N/N=C/c1cccn1-c1ccc([N+](=O)[O-])cc1)c1cccnc1 | 10 µM (active)
O=c1[nH]c(C(F)(F)F)nc2ccc3ccccc3c12 | inactive
Cn1c(=O)c2c([nH]c(=O)n2C)n(C)c1=O | inactive
COc1ccc(NC(=O)Cc2ccc(Cl)cc2)cc1S(=O)(=O)N1CCCCC1 | 12.6 µM (active)
CC[C@@H]1CC=C[C@H]2[C@H]1C(=O)N(Cc1ccccc1)[C@H]2c1ccoc1 | 7.08 µM (active)
Cc1ccc(-c2csc(SCC(=O)c3c(N)n(C4CC4)c(=O)[nH]c3=O)n2)cc1 | inactive
CC(CCc1ccccc1)NC(=O)COC(=O)c1ccc(S(C)(=O)=O)c([N+](=O)[O-])c1 (configuration not stated) | inactive
O=S(=O)(c1cnc[nH]1)N1CCN(C(c2ccc(F)cc2)c2ccc(F)cc2)CC1 | 11.2 µM (active)
CC1=CC(C)(C)N2C(=O)C3(NCCc4c3[nH]c3ccccc43)c3cc(C)cc1c32 (configuration not stated) | 14.1 µM (active)
CN1c2ccccc2C(C)(C)C12CC(c1ccc(S(=O)(=O)N3CCCCC3)cc1)=NO2 (configuration not stated) | 5.62 µM (active)
CCOc1ccccc1Nc1nnc(SC(C)C(=O)Nc2nc(-c3ccccc3)cs2)s1 (configuration not stated) | 14.1 µM (active)
O=C(Nc1ccccc1SCC1CSc2nc3ccccc3c(=O)n21)c1cccc(Cl)c1 (configuration not stated) | 11.2 µM (active)
CC(C)(C)OC(=O)CNC(=O)c1[nH]cnc1C(=O)NC1CCN(C(=O)OC(C)(C)C)CC1 | 14.1 µM (active)
CCOC(=O)C(Cc1ccccc1)C(=O)Nc1cccc2ccccc12 (configuration not stated) | 3.98 µM (active)
OC(c1cc(C(F)(F)F)nc2c(C(F)(F)F)cccc12)C1CCCCN1 (configuration not stated) | 0.0447 µM (active)

SMILES | Potency
CCCOc1cc(NCc2ccccc2)c2ncn(C(C)C)c2c1 | 5.01 µM (active)
Cc1ccnc(NCc2ccc(Cl)cc2)c1 | inactive
Cc1nc2scc(C)n2c(=O)c1S(=O)(=O)NCc1ccccc1Cl | inactive
Clc1ccc(-c2c[n+](Cc3ccc(Br)cc3)c3n2CCCCC3)cc1 | 0.199 µM (active)
O=C(C[C@@H]1C/C=C\CC[C@@H](Cc2ccc(F)cc2)C(=O)OC[C@@H]2CCCN2C1=O)NCCO | 12.6 µM (active)
CC(=O)NC(C)c1nc2ccccc2n1CC(=O)N1C(C)CCCC1C (configuration not stated) | inactive
O=c1[nH]c(NCc2ccccc2)nc2c1CCC2 | inactive
CC1CCCCN1C(=O)COC(=O)c1cccc(NS(=O)(=O)c2ccccc2)c1 (configuration not stated) | inactive
CCCN1CCN(C(=O)C2CCN(S(=O)(=O)c3ccc4c(c3)NC(=O)C(C)S4)CC2)CC1 (configuration not stated) | 12.6 µM (active)
CSCCn1c(C(C)(C)C)cc(C(=O)O)c1C | inactive
O=C(Nc1ccccc1SCC1CSc2nc3ccccc3c(=O)n21)c1ccccc1Cl (configuration not stated) | 11.2 µM (active)
O=c1[nH]c(=O)n(Cc2ccco2)c2c1C(C(F)(F)F)(C(F)(F)F)N=C(CCc1ccccc1)N2 | 11.2 µM (active)
Cc1ccc(C(=O)NCCc2nnc3ccc(SCC(=O)NCc4ccc(F)cc4)nn23)cc1 | 10 µM (active)
COc1cc(/C=C(/C(=O)c2cccs2)c2nc3ccccc3[nH]2)ccc1O | 8.91 µM (active)
CCc1ccccc1Nc1nc(N)nc(COC(=O)CCC(=O)c2ccc(F)cc2)n1 | 8.91 µM (active)
CCN1CCN(c2ncnc3c2c(-c2ccccc2)cn3-c2ccc(F)cc2)CC1 | 12.6 µM (active)
CCC1CN(C(=O)N2CCC(C(=O)NCc3cccc(OC)c3OC)CC2)c2cc(C)ccc2O1 (configuration not stated) | 12.6 µM (active)
CC(=O)Nc1cccc(Oc2ncnc3scc(-c4ccc(C(C)C)cc4)c23)c1 | 11.2 µM (active)
COC(=O)C1=C(C)NC2=C(C(=O)CC(c3cccs3)C2)C1c1ccsc1 (configuration not stated) | 14.1 µM (active)
CN(C)S(=O)(=O)N1CCN(c2ccnc3cc(Cl)ccc23)CC1 | 12.6 µM (active)
